Experiment in all cases: NCI-60 one-dose screen, 48 h (100 = growth as untreated, 0 = no growth, -100 = all killed)
Assay [1] concerns HCT-15 colon. As to conditions: 10 µM unless noted.
Assay [2] relates to HT29 colon. The following applies: 10 µM unless noted.
The subject of assay [3] is SNB-75 CNS. The following applies: 10 µM unless noted.
In assay [4] the test system is SNB-19 CNS. As to conditions: 10 µM unless noted.
The test system of assay [5] is U251 CNS. The following applies: 10 µM unless noted.
Assay [6] relates to PC-3 prostate. The following applies: 10 µM unless noted.
Assay [7] deals with SK-MEL-5 melanoma. As to conditions: 10 µM unless noted.
For assay [8], the system named is LOX IMVI melanoma. As to conditions: 10 µM unless noted.
For assay [9], the system named is SK-MEL-28 melanoma. The following applies: 10 µM unless noted.
In assay [10] the test system is SK-MEL-2 melanoma. The following applies: 10 µM unless noted.
For assay [11], the system named is EKVX NSCLC. As to conditions: 10 µM unless noted.
Assay [12] deals with SN12C renal. As to conditions: 10 µM unless noted.
The test system of assay [13] is UO-31 renal. The following applies: 10 µM unless noted.
The test system of assay [14] is ACHN renal. The following applies: 10 µM unless noted.
Assay [15] relates to CAKI-1 renal. As to conditions: 10 µM unless noted.
In assay [16] the test system is A498 renal. The following applies: 10 µM.
The test system of assay [17] is HL-60(TB) leukemia. As to conditions: 10 µM unless noted.
Assay [18] deals with CCRF-CEM leukemia. The following applies: 10 µM unless noted.
Assay [19] relates to TK-10 renal. The following applies: 10 µM unless noted.

The panel holds about 83,000 compounds, 20% with a hit somewhere; the sample as a whole holds those more often.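 Percent growth is the endpoint: 0 to 100 indicates growth inhibition (40 means 60% inhibition), 0 means no net growth, and negative values indicate cell death.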 A number with no mark means an inactive call. Activity calls are given as the source filed them. Rule for the calls: active = growth percent below 10; inactive = the rest.

`Cc1ccc(Nc2nc3c(s2)C2=CC[C@@H]4[C@H](CC[C@]5(C)C(=O)CC[C@@H]45)[C@@]2(C)CC3)cc1`: the growth is 17% in [1]; 15% in assay [2]; 28.7% in assay [3]; 55.4% in assay [4]; 33.4% in [5]; 33% in assay [6]. Further, the growth is 56.6% in [7]; 21.3% in assay [8]; 37.6% in assay [9]; 46.3% in assay [10]; 56.7% in assay [11]; 60% in [12]. The growth in assay [13] is 48.3%; in assay [14], 20.1%; in assay [15], 34.3%; in [16], 51.3%; in [17] it was 34%; in [18], 7.68% (active).
In the case of `O=C(O)C1C(C(=O)O)C2(Cl)C(Cl)=C(Cl)C1(Cl)C2(Cl)Cl.[Hg]` (stereo unspecified), the growth was 87% in assay [1]; 82.2% in [2]; 86.6% in [3]; 96.9% in assay [4]; 44.7% in assay [5]; 76.2% in assay [6]. The growth in assay [7] was 85.3%; in assay [8], 85.2%; in [9] it was 96.7%; in assay [10], 102%; in assay [11] it was 102%; in [12], 87.4%. Further, the growth is 111% in assay [13]; 101% in [15]; 149% in [16]; 68.9% in assay [17]; 71.8% in [18].
Take `C[C@]12CCc3sc(-c4cccc(F)c4)nc3C1=CC[C@@H]1[C@@H]2CC[C@]2(C)C(=O)CC[C@@H]12`: the growth is -38.2% (active) in assay [1]; 5.21% (active) in assay [2]; 44.6% in [3]; 60% in [4]; 18.8% in [5]; 35% in [6]. In addition, the growth in [7] was 61.5%; in assay [8], 1.34% (active); in assay [9], 48%; in assay [10], 32.1%; in assay [11], 68.3%; in assay [12], 42.9%. Also, the growth in [13] is 1.08% (active); in assay [14], 11.9%; in [15], 36.9%; in assay [17], 34.2%; in [18] it was 15.8%.
On to `COc1ccc2c(c1)c(-c1nc(-c3cn(C)c4ncccc34)cs1)cn2CCN1CCOCC1`, for which the growth in assay [1] is 20.9%; in [2] it was 25.9%; in [3], 63.3%; in [4] it was 33.1%; in assay [5], 28.2%; in assay [6], 17.6%. In addition, the growth was 30.7% in [7]; 32.5% in [8]; 56.1% in [9]; 56% in assay [10]; 61.1% in [11]; 34.3% in assay [12]. Further, the growth in [13] is 3.02% (active); in assay [19] it was 49.4%; in assay [14] it was 32.1%; in [16] it was 76.1%; in assay [17], 31.3%; in [18], 31.1%.
On to `Brc1ccc2c(c1)c(-c1nc(-c3c[nH]c4ncccc34)cs1)cn2CCN1CCOCC1`, for which the growth was 35.5% in assay [1]; 57.8% in assay [2]; 56.4% in assay [3]; 71.6% in [4]; 52.8% in assay [5]; 30.3% in assay [6]. The growth is 51.3% in [7]; 66.7% in assay [8]; 94.5% in [9]; 80% in assay [10]; 43.5% in assay [11]; 71.5% in assay [12]. The growth was 35.8% in assay [13]; 74.1% in assay [19]; 55.2% in assay [14]; 88.7% in assay [16]; 71% in assay [17]; 45.8% in [18].
Regarding `Cn1cc(-c2csc(-c3cn(CCCCN4CCCCC4)c4ccc(F)cc34)n2)c2cccnc21`, the growth in assay [1] is 76%; in assay [2] it was -73.5% (active); in assay [3], 68.8%; in [4], 87.1%; in assay [5] it was 80.7%; in assay [6] it was 68.4%. Moreover, the growth in assay [7] is -100% (active); in [8] it was 75.9%; in [9], -78.2% (active); in assay [10] it was 97.4%; in assay [11], 89%; in assay [12], 75.7%. Moreover, the growth is 20.6% in assay [13]; 106% in [19]; 54.6% in [14]; 81.5% in assay [16]; -0.887% (active) in assay [17]; -60.5% (active) in assay [18].
On to `C[C@]12CC[C@H]3[C@@H](CC[C@]4(O)C[C@@H](O[C@@H]5O[C@H](CO)[C@@H](O[C@@H]6OC[C@@H](O)[C@H](O)[C@H]6O)[C@H](O)[C@H]5O)CC[C@]34C=O)[C@@]1(O)CC[C@@H]2C1=CC(=O)OC1`, for which the growth in [1] is -9.5% (active); in [2], 3.12% (active); in [3] it was 28%; in assay [4], 26%; in assay [5], 4.09% (active); in assay [6], 4.54% (active). Moreover, the growth is -14.1% (active) in assay [7]; -37.3% (active) in [8]; 41.6% in [9]; -32.6% (active) in [10]; -59.9% (active) in [11]; -32.1% (active) in assay [12]. For the same compound, the growth is 6.18% (active) in [13]; -6.98% (active) in assay [19]; -34.3% (active) in [14]; -5.08% (active) in [15]; -9.04% (active) in assay [16]; -14.5% (active) in assay [18].
Take `ClC1=C(Cl)C(Cl)(C2(Cl)C(Cl)=C(Cl)C(Cl)=C2Cl)C(Cl)=C1Cl`: the growth in [1] was -41.9% (active); in assay [2], -64.2% (active); in assay [3] it was 62%; in assay [4] it was 10.5%; in [5], -11.3% (active); in assay [6], -8.81% (active). Moreover, the growth in [7] is -21.8% (active); in assay [8], -85.5% (active); in [9], -18.1% (active); in [10] it was 16.9%; in assay [11], 5.58% (active); in [12], -25.2% (active). Further, the growth was -89.6% (active) in assay [13]; -91.3% (active) in [19]; 67% in assay [16]; -36.3% (active) in assay [17]; -57.6% (active) in assay [18].

These data come from PubChem BioAssay (NCI).
